# High-throughput results from PubChem BioAssay.
# Only some compounds are listed: those with a hit (about 1.7% of all), similar ones and a draw of the others.
# GSTO1 counter = inhibitors of recombinant GSTO1, primary screen, counter-screen for RBBP9 inhibitor project, biochemical, fluorescence polarization; activity-based probe fluorescence polarization; inhibition, % at 5.96 µM; Glutathione S-transferase omega-1 (Homo sapiens), P78417; 300,000 compounds, 1.1% hits; AID 1974, 2009;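 active = inhibition above the campaign mean inhibition plus 3 SD, cut at about 35% in these data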
# Target sequence (P78417 whole entry, looked up): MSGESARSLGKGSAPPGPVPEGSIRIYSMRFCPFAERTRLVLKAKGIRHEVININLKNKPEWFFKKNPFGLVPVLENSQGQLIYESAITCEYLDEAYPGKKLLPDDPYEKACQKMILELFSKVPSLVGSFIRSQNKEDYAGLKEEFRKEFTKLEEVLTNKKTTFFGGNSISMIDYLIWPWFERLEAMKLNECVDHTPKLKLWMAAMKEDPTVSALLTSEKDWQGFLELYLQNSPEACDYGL
# LYPLA1 counter = LYPLA1 inhibitors, primary screen, counter-screen for PME1 inhibitor project, biochemical, fluorescence polarization, FP-Rh probe ABPP. Acyl-protein thioesterase 1 (Homo sapiens), O75608. recombinant LYPLA1. inhibition, % at 5.9 µM. 320,000 compounds, 0.16% hits. AID 2174, 2009;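 active = inhibition above the mean of all tested compounds plus 3 SD, set per campaign, cut at about 14% in these data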;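 note: inhibitors block serine hydrolase probe labeling of LYPLA1 so polarization falls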
# EBNA-1 inh = EBNA-1 DNA-binding inhibitors, primary screen, biochemical, fluorescence polarization. 300,000 compounds, 0.34% hits. inhibition, % at 14.8 µM. AID 1950, 2009; in the data active = inhibition above about 28%
# ZTA DNA inh = blocks Epstein-Barr virus ZTA, an EBNA-1 counter-screen. ZTA-DNA binding, fluorescence polarization. inhibition, % at 11 µM. 320,000 compounds, 0.15% hits. AID 2234; in the data active = inhibition above about 33%
# Target sequence (P03206 whole entry, looked up): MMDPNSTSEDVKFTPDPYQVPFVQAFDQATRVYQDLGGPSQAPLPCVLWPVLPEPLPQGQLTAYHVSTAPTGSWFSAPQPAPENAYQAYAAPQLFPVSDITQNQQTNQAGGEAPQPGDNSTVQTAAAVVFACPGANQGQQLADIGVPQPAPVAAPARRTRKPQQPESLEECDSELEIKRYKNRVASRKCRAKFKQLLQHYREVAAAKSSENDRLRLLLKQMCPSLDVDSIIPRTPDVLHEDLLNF
# LYPLA2 inh = LYPLA2 inhibitors, primary screen, counter-screen for PME1 inhibitor project, biochemical, fluorescence polarization, FP-Rh probe ABPP. AID 2177, 2009. recombinant LYPLA2. inhibition, % at 5.9 µM. 320,000 compounds, 0.38% hits;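 active = inhibition above the screen-wide mean plus 3 SD, limit set per campaign, cut at about 26% in these data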
# PAD4 FP inh = human PAD4 inhibitors, primary screen, biochemical, fluorescence polarization, 1536-well format; Protein-arginine deiminase type-4 (Homo sapiens), Q9UM07; recombinant PAD4, RCA probe fluorescence polarization; inhibition, % at 6.36 µM; 330,000 compounds, 0.41% hits;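 active = percent inhibition above a cutoff equal to the mean of all tested compounds plus 3 SD, cut at about 15% in these data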
# GSTO1 inh conf = GSTO1 inhibitor hit confirmation, counter-screen for RBBP9 inhibitor project, biochemical, fluorescence polarization, triplicate; inhibition, % at 5.96 µM; AID 2176, 2009; shares compounds with GSTO1 counter; 2,400 compounds, 54% hits; recombinant GSTO1, probe fluorescence polarization;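 active = inhibition above the primary screen's cutoff, its mean inhibition plus 3 SD, cut at about 35% in these data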;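 note: loss of polarization as inhibitors block binding of rhodamine sulfonate ester activity probe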
# GSTO1 ABPP inh = inhibitors of purified human GSTO1, late-stage follow-up, biochemical, gel ABPP, SE-Rh probe, percent inhibition; shares compounds with GSTO1 counter; AID 463110, 2010; 130 compounds, 30% hits; recombinant GSTO1, gel ABPP SE-Rh probe fluorescence; inhibition, % at 1 µM;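 active = inhibition of the enzyme GSTO1 above about 75%, limit read from the data; inactive = inhibition below that limit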
# Hits are given with their value; i = inactive; nt = no result shown.
SMILES,GSTO1 counter,LYPLA1 counter,EBNA-1 inh,ZTA DNA inh,LYPLA2 inh,PAD4 FP inh,GSTO1 inh conf,others
c1ccc(CCCOCCC2CO2)cc1 (stereo not drawn),96,i,i,i,i,i,94,GSTO1 ABPP inh=i
c1coc(-c2nc3ccccc3nc2-c2ccco2)c1,62,i,i,i,i,i,61,
O=C(c1ccc(-n2c(SCc3cccc(F)c3)nc3ccccc3c2=O)cc1)N1CCOCC1,i,i,i,i,i,i,nt,
CC(C)[C@H](NC(=O)c1ccc(F)cc1)C(=O)NC1=NCCS1,i,i,i,i,i,i,nt,
Cc1ccc(NC(=O)Cc2nc(CCl)cs2)cc1,58,i,i,i,i,i,95,GSTO1 ABPP inh=87
COC(=O)CC1C(=O)NC2CCCCC2N1C(=O)CCl (stereo not drawn),54.0,i,i,i,i,i,79.0,
O=CN/C=C/c1cc(O)ccc1O,71.6,i,i,i,i,i,i,
CCCc1ccc(C(=O)N2CCN(c3ccccc3OCC)CC2)cc1,45.8,i,i,i,i,i,i,
Cc1cc(C)nc(NC(=O)c2cc(Br)ccc2Cl)n1,i,i,i,i,i,i,nt,
O=C(CCl)N(c1ccccc1)C1CCS(=O)(=O)C1 (stereo not drawn),79,i,i,i,i,i,85,GSTO1 ABPP inh=i
CC(C)c1ccc(NS(=O)(=O)c2ccc3c(c2)oc(=O)n3C)cc1,65.4,i,i,i,i,i,65.0,
CCOc1cccc(CNc2ccc(O)cc2)c1OCc1ccc(Cl)cc1Cl,78,i,i,i,i,i,i,
COc1cc(C(C)=O)ccc1OCc1cc(C(=O)N2CCSCC2)no1,i,i,i,i,i,i,nt,
c1ccc2c(CN3CCSCC3)cccc2c1,i,i,i,i,i,i,nt,
COc1cc(NC(=O)CN2C(=O)NC(c3ccccc3)(c3ccccc3)C2=O)c(C)cc1[N+](=O)[O-],i,i,i,i,i,i,nt,
O=C(CNC(=S)NC(=O)c1ccc(Br)o1)c1ccccc1,46,i,i,i,i,i,i,
O=C(N1CCOCC1)n1cnc2ccccc21,i,i,i,i,i,i,nt,
Cn1c(=O)oc2cc(S(=O)(=O)NC3CCCCCCC3)ccc21,42.8,i,i,i,i,i,39.5,
O=C(COC(=O)CCN=C1NS(=O)(=O)c2ccccc21)NNC(=O)c1ccc(Cl)cc1,nt,i,nt,i,i,i,nt,
COc1ccc(C(C)(C)C)cc1NC(=O)CCCN1C(=O)NC(C)(C)C1=O,nt,i,nt,i,i,i,nt,
CCOc1ccccc1N1CCN(C2=C(NS(=O)(=O)c3cccs3)C(=O)c3ccccc3C2=O)CC1,63,i,i,i,i,i,i,
CN(C)CCCn1c2c(c(SCC(=O)Nc3nccs3)nc1=O)CCC2,i,i,i,i,i,i,nt,
Clc1ccccc1C1Nc2cccc3cccc(c23)N1,43,i,i,i,i,i,i,
C/C(=C\C(=O)c1ccccc1)Nc1ccc(O)cc1,78,i,i,i,i,50,i,
O=C(CSc1nnc(-c2ccc(Cl)cc2Cl)n1C1CCCCC1)NC1CCS(=O)(=O)C1 (stereo not drawn),45.1,i,i,i,i,i,i,
SMILES,GSTO1 counter,LYPLA1 counter,EBNA-1 inh,ZTA DNA inh,LYPLA2 inh,PAD4 FP inh,GSTO1 inh conf,others
Cc1cccc(CCNS(=O)(=O)c2ccc3c(c2)oc(=O)n3C)c1,55.4,i,i,i,i,i,57.6,
COc1ccc(-c2nn(-c3ccccc3)cc2/C=C2/SC(=S)N(CCC(=O)O)C2=O)cc1,i,i,i,i,i,i,nt,
COc1ccc(/C=N/NC(=O)c2ccc3c(c2)NC(=O)C(C)(C)O3)cc1OC,i,i,i,i,i,i,nt,
CC1(C(=O)Nc2cccc(C(F)(F)F)c2)CO1 (stereo not drawn),68,i,i,i,i,i,85,GSTO1 ABPP inh=i
Fc1ccc(C(CNC(=S)NC2CCCCC2)N2CCOCC2)cc1 (stereo not drawn),i,i,i,i,i,i,nt,
Oc1cccc(O)c1O,62,i,i,i,i,i,i,
Cn1nc(C(=O)OCC(=O)c2ccc(Cl)cc2)c2ccccc2c1=O,nt,nt,nt,nt,nt,i,nt,
c1ccc2c3c([nH]c2c1)-c1[nH]ncc1CC3,74,i,i,i,i,i,i,
Cc1ccccc1CC1(CO)CCCN(C(=O)CCCN2CCCCC2=O)C1 (stereo not drawn),i,i,i,i,i,i,nt,
C#CC(=O)N(c1ccc(OC)c(OC)c1)C(C(=O)NC1CCCC1)c1cccs1 (stereo not drawn),48,i,i,i,i,i,52,
COc1ccc(N2CCN(C(=O)Cn3cnc4c3c(=O)n(C)c(=O)n4C)CC2)cc1,i,i,i,i,i,i,nt,
O=C1CCN2C=Nc3cccc4ccc1c2c34,39.5,i,i,i,i,i,i,
CCC(C)C(=O)Nc1nnc(CCc2ccccc2)s1 (stereo not drawn),i,i,i,i,i,i,nt,
O=C(/C=C/c1cccc([N+](=O)[O-])c1)Nc1ccccn1,i,i,i,i,i,i,nt,
CC(=O)Oc1cc(OC(C)=O)c2c(C)cc(=O)oc2c1,53,i,i,i,i,i,i,
COc1ccccc1N1C(=O)c2ccc(C(=O)Nc3ccc(F)cc3)cc2C1=O,i,i,i,i,i,i,nt,
CC(=O)Oc1ccc(OC(C)=O)c(SCCCCCN2CCOCC2)c1,79,i,i,i,i,i,i,
Cc1ccc(C(=O)NC(=S)Nc2ccc(N3CCOCC3)cc2)cc1C,i,i,i,i,i,i,nt,
O=C(CCN1C(=O)c2cccc3cccc(c23)C1=O)N1CCOCC1,i,i,i,i,i,i,nt,
CC1=NN(c2ccccc2)C(=O)/C1=C\C=C1\N(C)c2ccccc2C1(C)C,i,i,i,i,i,i,nt,
O=C(CNC(=O)c1ccc2ccccc2c1)NCc1ccc(F)cc1,i,i,i,i,i,i,nt,
CC1(OC(=O)C2CCCC2)C(=O)C=C2C=C(c3ccsc3)N(C3CC3)C=C2C1=O (stereo not drawn),47.1,i,i,i,i,i,i,
Cc1cccc(NC(=O)CSc2nnc(-c3ccco3)c(-c3ccco3)n2)c1C,42,i,i,i,i,i,i,
